Binding signal data for twelve sequences are collected here from PMC4081100, “A DNA-binding-site landscape and regulatory network analysis for NAC transcription factors in Arabidopsis thaliana”.

Assay in all cases: universal protein binding microarray (PBM); transcription factors of Arabidopsis thaliana; high values mean tight binding
Test [1] addresses T1, GST-ANAC092(1-285) full length (Arabidopsis thaliana, UniProt Q9FKA0 1-285).
T1 sequence: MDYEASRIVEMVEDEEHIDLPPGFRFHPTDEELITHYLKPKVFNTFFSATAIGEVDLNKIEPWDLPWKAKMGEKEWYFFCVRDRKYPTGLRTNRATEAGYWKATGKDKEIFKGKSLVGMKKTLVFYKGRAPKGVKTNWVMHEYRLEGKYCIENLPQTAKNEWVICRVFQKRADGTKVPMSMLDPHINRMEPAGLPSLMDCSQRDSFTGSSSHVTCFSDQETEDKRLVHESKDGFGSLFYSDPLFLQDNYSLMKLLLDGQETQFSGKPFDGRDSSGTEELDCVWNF
The conditions noted are these: protein: recombinant; tags: GST; chain copies: 2; dsDNA, one strand shown. The procedure, abridged: (§1)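 Protein amounts were determined by A280 or anti-GST western blot after glutathione–Sepharose 4B purification of GST-tagged proteins induced in cells, with zinc acetate included for zinc-finger proteins. Duplicate runs at 200 to 500 nM final were done on custom all-10-mer Agilent 4 × 180K arrays made double-stranded by primer extension. The normalised enrichment score (E-score) over gapped and ungapped 8-mers is the measure of binding.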

The target of test [2] is GST-WRKY1(266-371) (Arabidopsis thaliana, UniProt Q9SI37 266-371). To be noted: protein: recombinant; tags: GST; dsDNA, one strand shown. In short, it runs like this: as §1
Test [3] addresses GST-NTL6(1-168) (Arabidopsis thaliana, UniProt Q9SCK6 1-168). The conditions noted are these: protein: recombinant; tags: GST; chain copies: 2; dsDNA, one strand shown. The procedure, abridged: as §1
Test [4] concerns the target T2, GST-ANAC019 NAC domain (Arabidopsis thaliana, UniProt Q9C932 14-162).
T2 sequence: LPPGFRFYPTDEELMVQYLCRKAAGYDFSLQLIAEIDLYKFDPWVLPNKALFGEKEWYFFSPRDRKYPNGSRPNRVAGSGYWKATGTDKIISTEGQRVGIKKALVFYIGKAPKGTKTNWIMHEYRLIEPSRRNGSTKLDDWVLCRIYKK
The conditions noted are these: protein: recombinant; tags: GST; chain copies: 2; dsDNA, one strand shown. The procedure, abridged: as §1

In test [5] the target is T3, GST-NST2(1-184) (Arabidopsis thaliana, UniProt Q9M274 1-184).
T3 sequence: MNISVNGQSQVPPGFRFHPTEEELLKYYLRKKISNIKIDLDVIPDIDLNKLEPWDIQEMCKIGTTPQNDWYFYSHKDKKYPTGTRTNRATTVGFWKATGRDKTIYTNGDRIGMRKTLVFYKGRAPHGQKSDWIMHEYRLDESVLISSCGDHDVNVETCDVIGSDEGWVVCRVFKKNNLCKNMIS
To be noted: protein: recombinant; tags: GST; chain copies: 2; dsDNA, one strand shown. The procedure, abridged: as §1

The target of test [6] is T4, GST-NTL8 NAC domain (Arabidopsis thaliana, UniProt Q9XIN7 14-156).
T4 sequence: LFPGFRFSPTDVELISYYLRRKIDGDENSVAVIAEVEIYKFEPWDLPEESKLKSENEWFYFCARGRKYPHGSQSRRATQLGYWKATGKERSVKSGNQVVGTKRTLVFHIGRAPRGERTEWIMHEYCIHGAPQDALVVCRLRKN
To be noted: protein: recombinant; tags: GST; chain copies: 2; dsDNA, one strand shown. In short, it runs like this:
as §1

The target of test [7] is T5, GST-NAP(1-166) (Arabidopsis thaliana, UniProt O49255 1-166).
T5 sequence: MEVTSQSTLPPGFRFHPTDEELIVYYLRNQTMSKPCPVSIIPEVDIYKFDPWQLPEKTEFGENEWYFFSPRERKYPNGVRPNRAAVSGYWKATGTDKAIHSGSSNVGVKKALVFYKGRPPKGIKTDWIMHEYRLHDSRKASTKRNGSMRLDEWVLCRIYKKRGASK
To be noted: protein: recombinant; tags: GST; chain copies: 2; dsDNA, one strand shown. The procedure, abridged: as §1

The target in test [8] is T6, GST-ANAC092(1-176) (Arabidopsis thaliana, UniProt Q9FKA0 1-176).
T6 sequence: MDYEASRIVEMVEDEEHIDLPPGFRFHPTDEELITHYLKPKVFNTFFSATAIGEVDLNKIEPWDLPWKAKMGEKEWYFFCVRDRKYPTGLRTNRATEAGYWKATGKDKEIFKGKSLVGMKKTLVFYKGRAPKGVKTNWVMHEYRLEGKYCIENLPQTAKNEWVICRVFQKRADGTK
To be noted: protein: recombinant; tags: GST; chain copies: 2; dsDNA, one strand shown. In short, it runs like this:
as §1

GST-WRKY1(266-371), sequence (Q9SI37 266-371): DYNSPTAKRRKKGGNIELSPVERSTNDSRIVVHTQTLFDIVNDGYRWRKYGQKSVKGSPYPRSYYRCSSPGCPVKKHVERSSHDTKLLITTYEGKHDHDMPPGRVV
GST-NTL6(1-168), sequence (Q9SCK6 1-168): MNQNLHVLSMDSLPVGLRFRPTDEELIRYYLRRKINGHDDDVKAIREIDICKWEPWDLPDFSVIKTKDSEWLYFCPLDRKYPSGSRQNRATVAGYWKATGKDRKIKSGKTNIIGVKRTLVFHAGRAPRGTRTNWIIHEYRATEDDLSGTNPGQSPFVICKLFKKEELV

Regarding GTCAAGAC, the results for the binding signal in test [1] and in test [2] were 0.0871 E-score and 0.446 E-score, respectively.

For AGGTTTCC, the binding signal in test [3] is 0.052 E-score; in test [4] it was 0.0846 E-score; in test [5] it was 0.0833 E-score; in test [6], 0.457 E-score.

As for GGGGGGAA, in test [6], the binding signal was determined as 0.453 E-score.

For the sequence ACATTGAC, the values for the binding signal in test [7] and in test [2] were 0.0505 E-score and 0.465 E-score, respectively.

Turning to CCTTTCCC, the binding signal in test [8] turned out to be 0.088 E-score; in test [3], 0.11 E-score; in test [4], 0.0681 E-score; in test [6], 0.421 E-score.

Turning to TGAGTCAA, the figures for the binding signal in test [1] and in test [2] were 0.0797 E-score and 0.48 E-score, respectively.

For the sequence CCTCTGAC, the binding signal is 0.12 E-score in test [6] and 0.408 E-score in test [2].

Take ATGGGTCA: the binding signal in test [7] was 0.0537 E-score; in test [2], 0.422 E-score.

CGGGGTCA: the binding signal in test [6] came to 0.107 E-score; in test [2], 0.412 E-score.

Turning to ACGGTCAG, the binding signal in test [6] was 0.0654 E-score; in test [2], 0.432 E-score.

CGGTCAAC: the figures for the binding signal in test [7] and in test [2] were 0.118 E-score and 0.495 E-score, respectively.

For the sequence GTCGTCAA, the results for the binding signal in test [7] and in test [2] were 0.0529 E-score and 0.424 E-score, respectively.
